About 83,000 compounds went through this panel and 20% of them were active in at least one assay; those are over-represented in the sample as a whole.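 Cell lines were cultured in 96-well plates, exposed to a single compound concentration, and assessed for percent growth 48 hours later.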 A number with no mark means an inactive call. Activity calls are given as the source filed them. Rule for the calls: active = growth percent below 10; inactive = the rest.
system: BT-549 breast; experiment: NCI-60 one-dose screen, 48 h (100 = growth as untreated, 0 = no growth, -100 = all killed); details: 10 µM unless noted

SMILES	growth
CS(=O)(=O)c1ccc(C(=O)N/N=C/c2ccccc2O)cc1	53%
CCCCCCCCCCCCCC	112%
C[Si](C)(C)C(c1ccccc1)c1ccccc1	108%
C=CCN1C(=O)/C(=c2\sc3n(c2=O)C2C(NN=3)N(CC)C(=O)N2CC)c2ccccc21 (stereo not given)	25%
CNC1=C([N+](=O)[O-])C(c2ccccc2O)C(C#N)=C(c2cccs2)O1 (stereo not given)	100%
NS(=O)(=O)c1ccc(CCn2c(SCC(=O)N/N=C/c3cccnc3)nc3ccccc3c2=O)cc1	79%
O=[N+]([O-])c1ccc(Sc2nc(Cl)nc(NC3CCCC3)n2)cc1	-97.1% [100 µM] (active)
COC(=O)OC1C(O[C@H]2C[C@H]3[C@@H]4CC=C5C[C@@H](O)CC[C@]5(C)[C@H]4CC[C@]3(C)[C@H]2[C@H](C)C(=O)CCC(C)C)OCC(O)C1OC1OCC(O)C(O)C1OC(=O)c1ccc(OC)cc1 (stereo not given in full)	6.19% (active)
CCCCCCCCCCCC1=NC(C)(C)CN1CC(C)O (stereo not given)	67.8%
O=C(C(=O)N1CCCC1)c1cn(CCCn2cc(C(=O)C(=O)N3CCCC3)c3cc(Br)ccc32)c2ccc(Br)cc12	84.7%
Cc1c(C(N)=O)sc2ncn(CC(=O)NN=C3CCCCC3)c(=O)c12	99.4%
Fc1ccc(-c2nc(-c3ccc(-c4nc5ccc(F)cc5[nH]4)cc3)no2)cc1	60.1%
Cc1cc2nc(CN)[nH]c2cc1C	101%
N=C(N)c1ccc(-c2ccc(-c3cccs3)s2)cc1F	-80.6% (active)
Oc1c(C(Nc2cccc3ccccc23)c2ccccc2)ccc2cccnc12 (stereo not given)	-16.1% (active)
CSc1ccc(/C=C2\C=C(CC(=O)NCc3ccc(C(=O)c4ccccc4)cc3)c3cc(F)ccc32)cc1	25.7%
CCN(CC)c1ccc(/C=N/N=C(N)N)cc1	51.5%
CC(=O)O[C@@H]1CC2C(C)(C)CCCC2(C)C2=C1C(=O)C(C(C)C)=CC2=O (stereo not given in full)	-13% (active)
c1ccc(CCn2cccc2)nc1	106%
c1ccc(-c2nnn(-c3ccccc3)n2)cc1	87.5%
Cc1csc(N/N=C/c2ccncc2)n1	105%
COc1ccccc1CNCCCN1C(=O)c2ccc3c4c(ccc(c24)C1=O)C(=O)N(CCCCNCCCN)C3=O	58%

system: MDA-MB-435 melanoma; experiment: as above; details: 10 µM unless noted

SMILES	growth
Clc1cccc(CNc2c3ccccc3nc3ccccc23)c1	46.6%
CC(C)(C)c1ccc(OC(=O)Nc2ccccc2)cc1	107%
O=C(/C=C/c1ccco1)c1ccccc1O	113%
CC(C)CC(=O)C(CCc1ccccn1)C(C)C (stereo not given)	104%
Cc1nn(-c2ccccc2)c2nc3c(nc12)C1=NCCN1C(c1ccc(Cl)cc1)N3 (stereo not given)	51.5%
Cc1cc([N+](=O)[O-])c(C)cc1N	110%
O=C1/C(=C/c2cc(F)cc(F)c2)Cc2cc(F)cc(F)c21	94.8%
N/C(=N\OC(=O)c1ccccc1)C(C(=O)NOC(=O)c1ccccc1)C1CCCCC1 (stereo not given)	38.9%
CCN(CC)CCNC(=O)C(F)(F)C(F)(F)C(F)(F)F	109%
O=C(Nc1ccncc1)C(=O)c1cn(S(=O)(=O)c2cccc(Cl)c2F)c2ccccc12	8.25% (active)
CC(=O)Oc1c(Cl)c(Cl)c(Cl)c(Cl)c1Cl	102%
COc1cnc2c(c1)C(=O)c1c-2n(CCCN2CCNCC2)c(=O)c2cc(Cl)ccc12	0.312% (active)
Cc1cc(C#Cc2ccc(C(C)(C)C)cc2)ccc1-n1c(/C=C/c2c(Cl)cccc2Cl)nc2ccccc2c1=O	98%
CS(=O)(=O)c1ccc(C(=O)N/N=C/c2ccccc2Cl)cc1	106%
O=C(/C=C/c1ccccc1)c1c[nH]c2ccccc2c1=O	-18.4% (active)
COC(=O)[C@H](Cc1cn(C)cn1)NC(=O)[C@H](CC(C)C)NC(=O)Nc1cc(C(F)(F)F)cc(C(F)(F)F)c1	-97.1% [100 µM] (active)
CS(=O)(=O)c1ccc(C(=O)N/N=C/c2ccccc2O)cc1	59.7%
CCCCCCCCCCCCCC	104%
C[Si](C)(C)C(c1ccccc1)c1ccccc1	92.1%

SMILES	growth
C=CCN1C(=O)/C(=c2\sc3n(c2=O)C2C(NN=3)N(CC)C(=O)N2CC)c2ccccc21 (stereo not given)	-30.2% (active)
CNC1=C([N+](=O)[O-])C(c2ccccc2O)C(C#N)=C(c2cccs2)O1 (stereo not given)	97.8%
NS(=O)(=O)c1ccc(CCn2c(SCC(=O)N/N=C/c3cccnc3)nc3ccccc3c2=O)cc1	93.7%
O=[N+]([O-])c1ccc(Sc2nc(Cl)nc(NC3CCCC3)n2)cc1	-95.9% [100 µM] (active)
COC(=O)OC1C(O[C@H]2C[C@H]3[C@@H]4CC=C5C[C@@H](O)CC[C@]5(C)[C@H]4CC[C@]3(C)[C@H]2[C@H](C)C(=O)CCC(C)C)OCC(O)C1OC1OCC(O)C(O)C1OC(=O)c1ccc(OC)cc1 (stereo not given in full)	-15.3% (active)
CCCCCCCCCCCC1=NC(C)(C)CN1CC(C)O (stereo not given)	-7.43% (active)
O=C(C(=O)N1CCCC1)c1cn(CCCn2cc(C(=O)C(=O)N3CCCC3)c3cc(Br)ccc32)c2ccc(Br)cc12	74.3%
Cc1c(C(N)=O)sc2ncn(CC(=O)NN=C3CCCCC3)c(=O)c12	99%
Fc1ccc(-c2nc(-c3ccc(-c4nc5ccc(F)cc5[nH]4)cc3)no2)cc1	68.2%
Cc1cc2nc(CN)[nH]c2cc1C	109%
N=C(N)c1ccc(-c2ccc(-c3cccs3)s2)cc1F	-81.5% (active)
Oc1c(C(Nc2cccc3ccccc23)c2ccccc2)ccc2cccnc12 (stereo not given)	42.3%
CSc1ccc(/C=C2\C=C(CC(=O)NCc3ccc(C(=O)c4ccccc4)cc3)c3cc(F)ccc32)cc1	-47.8% (active)
CCN(CC)c1ccc(/C=N/N=C(N)N)cc1	-23% (active)
CC(=O)O[C@@H]1CC2C(C)(C)CCCC2(C)C2=C1C(=O)C(C(C)C)=CC2=O (stereo not given in full)	-28.1% (active)
c1ccc(CCn2cccc2)nc1	114%
c1ccc(-c2nnn(-c3ccccc3)n2)cc1	106%
Cc1csc(N/N=C/c2ccncc2)n1	104%
COc1ccccc1CNCCCN1C(=O)c2ccc3c4c(ccc(c24)C1=O)C(=O)N(CCCCNCCCN)C3=O	-70% (active)

Reference: PubChem BioAssay (NCI)
